Our source for the inhibition values is PubChem BioAssay AID488890 (Southern Research Specialized Biocontainment Screening …, 2010).

Out of some 320,000 compounds screened, about 1,300 (0.41%) were called active. About 3% were inconclusive and are not listed. The rule behind the calls is not given here. Not all results are given here. Potency and affinity values are given separately.

This assay in a line: growth inhibition of non-replicating M. tuberculosis (AID 488890).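 Note: plate controls were DMSO cells for no effect and high antibiotic wells for full effect.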 Conditions: Mycobacterium tuberculosis non-replicating, at 25 µM, stronger effect = higher value.
On to `CC1=C(/C=C/C(=O)O)C(C)(C)CCC1`, for which the inhibition was 13.1%.

With `CC(/C=C/c1ccc2c(c1)OCO2)=N\NC(=O)c1cccc([N+](=O)[O-])c1`, the inhibition worked out at 68.6%.

Regarding `CC1=C(/C=C/C(C)=C/C=C/C(C)=C/C(=O)O)C(C)(C)CCC1`, the inhibition turned out to be 15.6%.

As for `C/C(=N\NC(=O)c1cccc([N+](=O)[O-])c1)c1ccncc1`, the inhibition came to 8.18%.

Consider `COc1cc(NC(=O)CN2CCN(c3ccccc3)CC2)c(C)cc1[N+](=O)[O-]`, for which the inhibition is -14%.

`O=C1C(c2ccccc2)=C(N2CC2)c2ccccc21`: the inhibition was determined as 15.4%.

For `Nc1c(C(=O)c2ccccc2)sc2c1c(=O)[nH]c(=O)n2-c1ccccc1`, the inhibition is 6.25%.

Regarding `CCOC(=O)c1nn(-c2cccc(Cl)c2)c2nc(Nc3ccccc3)cc(=O)n12`, the inhibition was 63.6%.

In the case of `CCOC(=O)c1nn(-c2ccc(F)cc2)c2nc(Nc3ccccc3)cc(=O)n12`, the inhibition was found to be 75.5%.

Turning to `Cc1cc(C(=O)N2CCCC(N3CCN(c4ccccc4C)CC3)C2)n(C)n1` (centres undefined), the inhibition was 8.85%.

`CCN1CCN(C2CC(=O)NC2=O)CC1` (centres undefined): the inhibition is -2.18%.

As to `Cc1ccc(NC(=O)C2CCN(C(=O)N3CCOc4ccccc43)CC2)cc1`, the inhibition was 25.7%.

Turning to `Oc1ccc(Br)cc1CN1CCCCCCC1`, the inhibition came out at 8.51%.

Regarding `Oc1ccc2ccccc2c1CN1CCCC1`, the inhibition turned out to be 21.4%.

Consider `O=C(NC1CCCCC1)C1CCCN(S(=O)(=O)c2cccc3cccnc23)C1` (centres undefined), for which the inhibition is -8.57%.

On to `CCOC(=O)c1cc(=O)cc(C(=O)OCC)o1`, for which the inhibition is -3.36%.

In the case of `CCOC(=O)c1cc(=O)c2c([N+](=O)[O-])ccc(OC)c2o1`, the inhibition was -14.2%.

Consider `COc1cccc(C(=O)NCC(=O)NCc2cc(=O)n(C)c(=O)n2C)c1OC`, for which the inhibition is -9.9%.

For the compound `O=C1CNC(=S)N1C1CCCCCC1`, the inhibition was found to be 0.27%.

Regarding `O=C(CCN1C(=O)S/C(=C/c2ccc(F)cc2)C1=O)Nc1ccc(O)c(C(=O)O)c1`, the inhibition was -1.86%.

Take `O=C(CCN1C(=O)S/C(=C\c2ccc(F)cc2)C1=O)Nc1ccc(O)cc1C(=O)O`: the inhibition amounted to 24.1%.

For `CCCn1c(=O)c2ccccc2n2c(SCc3nnc(-c4ccccc4Br)o3)nnc12`, the inhibition is -5.68%.

In the case of `COC(=O)c1ccn(-c2nc(-c3ccco3)cc(C(F)(F)F)n2)n1`, the inhibition is -17.4%.

Consider `O=C(COc1ccccc1Cl)c1ccc2c(c1)CCCC2`, for which the inhibition was determined as 38.7%.

As for `Cc1ccc(CCC(=O)Nc2ccc(Cl)cc2)o1`, the inhibition came out at 79.5%.

Take `Cc1cccc(NC(=O)CCc2ccc(C)o2)c1`: the inhibition turned out to be 25.7%.

As to `Cc1ccc(NC(=O)CCc2ccc(C)o2)c(C)c1`, the inhibition is 68.3%.

In the case of `Cc1ccc(CCC(=O)Nc2ccc([N+](=O)[O-])cc2Cl)o1`, the inhibition was 75.5%.

In the case of `Cc1ccc(CCC(=O)Nc2ccc(N(C)C)cc2)o1`, the inhibition was 39.5%.

In the case of `Cc1ccc(C)c(NC(=O)CCc2ccc(C)o2)c1`, the inhibition is 79.3%.

Turning to `Cc1cccn2c(=O)c3cc(S(=O)(=O)c4ccccc4)c(=N)n(Cc4cccnc4)c3nc12`, the inhibition was -4.09%.

For the compound `Cc1ccc(C(=O)N2CCC(C(=O)Nc3cccc([N+](=O)[O-])c3)CC2)cc1`, the inhibition came out at 28.6%.

In the case of `Cc1ccccc1NC(=O)Cn1nc(C(=O)O)c2ccccc2c1=O`, the inhibition is -3.67%.

`Cc1ccc(C)c(-n2c(-c3csc(C)c3)n[nH]c2=S)c1`: the inhibition worked out at 11.6%.

In the case of `CCCC(=O)Nc1ccc(C2C(=O)c3ccccc3C2=O)cc1`, the inhibition was -4.62%.

As to `O=C(Nc1ccc(N2CCN(C(=O)c3ccccc3)CC2)cc1)c1ccc2c(c1)OCO2`, the inhibition stood at 13.6%.

Regarding `CCOC(=O)N1CCC(NC(=O)CN(C)S(=O)(=O)c2cc3c(cc2Cl)NC(=O)CO3)CC1`, the inhibition turned out to be 31.8%.

With `CCOC(=O)N1CCC(NS(=O)(=O)c2cc3c(cc2C)NC(=O)CO3)CC1`, the inhibition came to 8.95%.

As for `Oc1ccccc1N=Cc1ccc[nH]1`, the inhibition was 72.2%.

As for `O=C1NCC(O)=C1C=NCCO`, the inhibition is -6.04%.

Regarding `CCOc1ccc(NC(=O)CSc2nc(-c3cccs3)cc(C(F)(F)F)n2)c([N+](=O)[O-])c1`, the inhibition was 7.92%.

With `CCN(CC)C(=O)CSc1nc2c(c(-c3cccnc3)c1C#N)CCCC2`, the inhibition was found to be 24%.

Take `CN(c1ccccc1)S(=O)(=O)c1ccc(C(=O)OCC(=O)NCc2ccco2)cc1`: the inhibition came to 18.2%.

In the case of `O=C(N/N=C/c1ccc([N+](=O)[O-])o1)c1ccccc1NS(=O)(=O)c1cccs1`, the inhibition stood at 48%.

Consider `Nc1nonc1C(=O)N/N=C/c1ccc(-c2cccc([N+](=O)[O-])c2)o1`, for which the inhibition was -4.42%.

In the case of `O=C(N/N=C/c1ccc([N+](=O)[O-])cc1)c1cc2ccccc2o1`, the inhibition was 6.74%.

With `Cc1ccc(/C=N/NC(=O)c2cc(C)oc2C)o1`, the inhibition was determined as 3.1%.

On to `Nc1nonc1C(=O)N/N=C/c1ccc(Br)o1`, for which the inhibition was -9.49%.

Consider `O=C(N/N=C/c1cccc([N+](=O)[O-])c1)c1cc2ccccc2o1`, for which the inhibition was 21.7%.

Take `Cc1cc(C(=O)N/N=C/c2ccc([N+](=O)[O-])cc2)c(C)o1`: the inhibition is -13.2%.

`O=C(N/N=C/c1ccc([N+](=O)[O-])cc1)c1ccc(NS(=O)(=O)c2cccs2)cc1`: the inhibition amounted to 17.2%.

As for `O=S(=O)(Nc1nc2ccccc2nc1Cl)c1ccc2ccccc2c1`, the inhibition turned out to be 47.8%.

Regarding `Cc1ccc(NC(=O)COC(=O)C2CCN(c3ccc(C(F)(F)F)cn3)CC2)cc1C`, the inhibition was 14.8%.

For `N#Cc1nc(N2CCCCC2)nc(N2CCOCC2)n1`, the inhibition was 13.1%.

`C=CCn1c(CNC(=O)c2ccco2)nnc1SCC(=O)c1ccccc1`: the inhibition was 12.6%.

For the compound `CCCn1c(=O)c(C(=O)NNS(=O)(=O)c2ccc(Cl)cc2)c(O)c2ccccc21`, the inhibition came to 30.4%.

With `COc1cc(/C=N\Nc2nncn2N)ccc1OC(C)=O`, the inhibition amounted to 8.91%.

On to `COc1ccc(S(=O)(=O)NC(CC(=O)NCCc2ccc(OC)c(OC)c2)c2ccco2)cc1` (centres undefined), for which the inhibition is -6.87%.

In the case of `COCCSc1ccccc1C(=O)N1CCC(Cc2ccccc2)CC1`, the inhibition was 12.1%.

With `O=C(N/N=C/c1ccncc1)c1sc2ccccc2c1Cl`, the inhibition stood at 67.1%.

As to `O=C(N/N=C/c1ccc([N+](=O)[O-])o1)c1ccc(O)cc1`, the inhibition stood at 76.5%.

Regarding `CCN(CC)C(=O)Cn1cc(S(=O)(=O)CC(=O)Nc2ccc(F)cc2)c2ccccc21`, the inhibition was -1.96%.

For the compound `CCc1ccc(OCC(=O)N/N=C(\C)c2ccc(O)cc2O)cc1`, the inhibition is 69%.

Turning to `CCCCCCCCC(=O)N/N=C(\C)c1ccco1`, the inhibition is -9.44%.

`CCc1ccccc1N/N=C(/C)c1c(O)cc(C)oc1=O`: the inhibition was 19.8%.

With `CCCCCC(=O)c1ccc(O)cc1O`, the inhibition is 44.3%.

Turning to `C/C(=N\Nc1ccccc1)c1c(O)cc(C)oc1=O`, the inhibition is 54.3%.

As for `C/C(=N\NC(=O)c1cccnc1)c1c(O)cc(C)oc1=O`, the inhibition was -4.46%.

Consider `C/C(=N\NC(=O)c1ccccc1[N+](=O)[O-])c1c(O)cc(C)oc1=O`, for which the inhibition turned out to be 11.3%.

As to `C/C(=N\NC(=O)c1ccccc1O)c1c(O)cc(C)oc1=O`, the inhibition came to 76.5%.

For the compound `C/C(=C\c1ccccc1)CN1CCC(C(=O)N2CCCC(C)C2)CC1` (centres undefined), the inhibition amounted to 22.3%.

As for `COc1ccc(S(=O)(=O)N(C)C[C@H]2Oc3ccc(NS(=O)(=O)c4cn(C)cn4)cc3C(=O)N([C@H](C)CO)C[C@@H]2C)cc1`, the inhibition is -5.84%.

Regarding `O=C(CCc1nnc2ccc(NCc3ccco3)nn12)N1CCN(c2ccccc2F)CC1`, the inhibition was determined as 28.5%.

On to `O=C(COc1ccccc1)Nc1ccc(Cl)cc1Cl`, for which the inhibition is 72.1%.

For the compound `Cn1cnc2cc(NS(=O)(=O)c3ccc(Br)cc3)ccc21`, the inhibition was -3.25%.

Turning to `O=C(CCC(=O)c1ccc(F)cc1)OCc1nnc(-c2ccc([N+](=O)[O-])cc2)o1`, the inhibition came to 37%.

In the case of `Cc1cc(C(=O)N/N=C2\CCCc3ccccc32)c(C)o1`, the inhibition was determined as 8.07%.

As for `CC(C)c1ccc2[nH]c3c(c2c1)[C@@H]1CCN2C(=O)CCC[C@H](C3)[C@H]12`, the inhibition amounted to 18.1%.

`Cc1c(NS(=O)(=O)c2ccc(N=NN(C)C)cc2)c(=O)n(-c2ccccc2)n1C`: the inhibition was -13.3%.

Consider `COc1ccc2sc(-c3ccccc3OC)c(-c3ccc4c(c3)OCCO4)c2c1`, for which the inhibition is 17.4%.

In the case of `O=C1NC(=O)/C(=C/c2ccco2)N1`, the inhibition was -3.62%.

`CSc1c2c(nc3ncnn13)CCC2`: the inhibition is -27.5%.

In the case of `Cc1ccc(C(=O)N2N=C(c3ccccc3)CC2(O)C(F)(F)F)o1` (centres undefined), the inhibition came to 58.8%.

As to `Cc1ccc(C2=NN(C(=O)c3ccco3)C(O)(C(F)(F)F)C2)cc1` (centres undefined), the inhibition was 71.2%.

Consider `CC(C)CC1=NN(C(=O)c2ccncc2)C(O)(C(F)(F)F)C1` (centres undefined), for which the inhibition was 47.5%.

On to `O=C(c1ccco1)N1N=C(c2ccc(Br)cc2)CC1(O)C(F)(F)F` (centres undefined), for which the inhibition was found to be 29.3%.

On to `CCOC(=O)/C(=N\Nc1ccccc1Cl)N1CCN(c2ccccc2OC)CC1`, for which the inhibition was 19%.

For `c1ccc(-n2cnc3cc(NCc4cccs4)ccc32)cc1`, the inhibition came to 28.9%.

`COc1ccc2nc(NC(=O)c3ccccc3-c3ccccc3C(=O)O)sc2c1`: the inhibition is 76.6%.

`Cc1ccc(C(=O)O)c(C(=O)Nc2nc3ccccc3s2)c1`: the inhibition is 11.2%.

On to `O=C(COC(=O)c1ccccc1C(=O)c1ccccc1)NCc1ccc(F)cc1`, for which the inhibition was 31.8%.

On to `O=C(CCC(=O)N1CCN(c2ccccc2F)CC1)N1CCN(c2ccccc2)CC1`, for which the inhibition came out at 45%.

As to `O=C(CCc1ccccc1)N1CCN(c2ccc(F)cc2)CC1`, the inhibition is 73.8%.

In the case of `COC(=O)c1ccccc1NC(=O)CN1C(=O)CSC1=O`, the inhibition was -0.76%.

On to `COCCNCC(O)CON=C1c2ccccc2-c2ccccc21` (centres undefined), for which the inhibition came out at 54.3%.

In the case of `CC(C)(C)NCC(O)CON=C1c2ccccc2-c2ccccc21` (centres undefined), the inhibition worked out at 65.3%.

For `COc1ccc(-c2csc3ncnc(N4CCN(c5cccc(C)c5C)CC4)c23)cc1`, the inhibition was determined as 11.9%.

As to `O=C(NCCN1CCOCC1)C1CCN(S(=O)(=O)N2CCCCC2)CC1`, the inhibition is -2.95%.

In the case of `CCOC(=O)N1CCN(S(=O)(=O)c2ccc(C(=O)N(CCCN(C)C)c3nc4ccc(OC)cc4s3)cc2)CC1`, the inhibition was 3.45%.

Take `C/C(=C\C(=O)c1ccccc1)Nc1ccc(O)cc1`: the inhibition came to 29.4%.

For `COc1ccc(OC)c(N/C(C)=C/C(=O)c2ccncc2)c1`, the inhibition is 0%.

`COc1ccc(C(=O)c2c3ccc(OC)cc3[n+]([O-])n2Cc2ccc(C(N)=O)cc2)cc1`: the inhibition was determined as 17.1%.

For `COc1ccc(-c2nnc(SCC(=O)N(C)C3CCS(=O)(=O)C3)n2C(C)C)cc1` (centres undefined), the inhibition is -12.8%.

Regarding `Cc1ccc(C2=N/C(=C\N3CCCCC3)C(=O)O2)cc1`, the inhibition was 21.3%.

`CC1=N/C(=C/c2cccnc2)C(=O)O1`: the inhibition was -16.7%.

For `COc1ccccc1C(c1c(N)n(C)c(=O)n(C)c1=O)C(C)[N+](=O)[O-]` (centres undefined), the inhibition turned out to be 53%.

As for `COc1cc(C(C[N+](=O)[O-])c2c(N)n(C)c(=O)n(C)c2=O)ccc1O` (centres undefined), the inhibition is 23.3%.

Regarding `COc1ccc(CCN(C)Cc2ccncc2)cc1OC`, the inhibition came out at 1.96%.

As to `O=[N+]([O-])c1ccc(Oc2cccc3cccnc23)c([N+](=O)[O-])c1`, the inhibition came to 72%.

Turning to `COc1ccc(OC(=O)c2ccc(OC)c(S(=O)(=O)N3CCOCC3)c2)cc1`, the inhibition amounted to 21.9%.

`COc1ccccc1OC(=O)c1ccc(C)c(S(=O)(=O)N2CCOCC2)c1`: the inhibition amounted to 16.8%.

In the case of `O=C(Nc1ncccc1O)c1ccc2c(c1)OCCO2`, the inhibition is -9.11%.

For `O=C(Nc1cccc2cccnc12)c1cccc([N+](=O)[O-])c1`, the inhibition worked out at 14.7%.

As to `O=C(Nc1cccc2cccnc12)c1ccc2c(c1)OCCO2`, the inhibition worked out at 16.4%.
